Measurements as given in the supplement of paper PMC9262897, “Low-cost anti-mycobacterial drug discovery using engineered E. coli” (Nature Communications, 2022).
Where a name gives a salt, the structure may show the parent alone. ± gives the standard deviation of the averaged measurements.

Tests used:
Assay in all cases: growth (OD600 after 10 h); higher = more growth (less inhibition)
[1] = system: E. coli TESEC Alr+ wild-type control; conditions: compound 0.1 mM; raw OD600 reference: median of DMSO wells 0.241, cell-free background 0.041
Experimental: (§1)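 TESEC Mtb Alr E. coli, or the Alr+ wild-type control, in 384-well plates with Prestwick library compounds at 0.1 mM and 1% DMSO, across arabinose induction levels of 1E3 to 1E7 nM. Growth is read as OD600 after 10 h at 37 °C in triplicate biological replicates.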

E. coli TESEC Mtb Alr [2] = conditions: compound 0.1 mM
Experimental: as §1

E. coli TESEC Mtb Asd = conditions: compound 0.1 mM
Experimental: (§2)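 TESEC E. coli strains in which the native enzyme is deleted and replaced by arabinose-inducible Mtb Asd, DapB, CysH or TrpD, each grown in its selective medium. Strains were screened against the Prestwick library at 0.1 mM and 1% DMSO in 384-well format at low and high arabinose induction. Growth is read as OD600 after 10 h in triplicate.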

E. coli TESEC Mtb DapB = conditions: compound 0.1 mM
Experimental: as §2

[3] = system: E. coli TESEC Alr+ wild-type control; conditions: compound 0.1 mM; raw OD600 reference: median of DMSO wells 0.49, cell-free background 0.052
Experimental: (§3)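 TESEC Mtb Alr E. coli (ΔaraC ΔtolC ΔentC Δalr ΔdadX, arabinose-inducible Mtb Alr) or the Alr+ wild-type control strain, grown in defined M9-fructose medium without D-alanine in 96-well plates with Prestwick library compounds at 0.1 mM and 1% DMSO. Low Alr induction is 0.1 µM arabinose and high induction is 10 mM arabinose.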

E. coli TESEC Mtb Alr [4] = conditions: compound 0.1 mM; remark: listed apart in the source
Experimental: as §3

[5] = arabinose 1000 nM, raw OD600 reference: median of DMSO wells 0.294, cell-free background 0.041
[6] = arabinose 10000 nM, raw OD600 reference: median of DMSO wells 0.264, cell-free background 0.041
[7] = arabinose 100000 nM, raw OD600 reference: median of DMSO wells 0.201, cell-free background 0.041
[8] = arabinose 1000000 nM, raw OD600 reference: median of DMSO wells 0.193, cell-free background 0.041
[9] = arabinose 10000000 nM, raw OD600 reference: median of DMSO wells 0.146, cell-free background 0.041
[10] = arabinose induction (level): High, raw OD600 reference: median of DMSO wells 0.331, cell-free background 0.041
[11] = arabinose induction (level): Low, raw OD600 reference: median of DMSO wells 0.417, cell-free background 0.041
[12] = arabinose induction (level): High, raw OD600 reference: median of DMSO wells […], cell-free background 0.041
[13] = arabinose induction (level): Low, raw OD600 reference: median of DMSO wells 0.227, cell-free background 0.041
[14] = arabinose 100 nM, raw OD600 reference: median of DMSO wells 0.413, cell-free background 0.052
[15] = arabinose 10000000 nM, raw OD600 reference: median of DMSO wells […], cell-free background 0.052

SMILES | growth [1] | growth (E. coli TESEC Mtb Alr [2]; [5]) | growth (E. coli TESEC Mtb Alr [2]; [6]) | growth (E. coli TESEC Mtb Alr [2]; [7]) | growth (E. coli TESEC Mtb Alr [2]; [8]) | growth (E. coli TESEC Mtb Alr [2]; [9]) | growth (E. coli TESEC Mtb Asd; [10]) | growth (E. coli TESEC Mtb Asd; [11]) | growth (E. coli TESEC Mtb DapB; [12]) | growth (E. coli TESEC Mtb DapB; [13]) | growth [3] | growth (E. coli TESEC Mtb Alr [4]; [14]) | growth (E. coli TESEC Mtb Alr [4]; [15])
CC(=O)Nc1ccc(CC(=O)O)cc1 [Actarit] | 0.2349 ± 0.00093 | 0.291 ± 0.024 | 0.259 ± 0.0053 | 0.198 ± 0.015 | 0.217 ± 0.0053 | 0.136 ± 0.0042 | 0.291 ± 0.009 | 0.311 ± 0.097 | 0.183 ± 0.017 | 0.203 ± 0.025 | 0.574 ± 0.11 | 0.412 ± 0.011 | 0.342 ± 0.015
Cc1c(N(C)CS(=O)(=O)O)c(=O)n(-c2ccccc2)n1C [Dipyrone] | 0.245 ± 0.0074 | 0.323 ± 0.022 | 0.251 ± 0.0032 | 0.217 ± 0.023 | 0.169 ± 0.0052 | 0.157 ± 0.0028 | 0.488 ± 0.025 | 0.452 ± 0.0059 | 0.204 ± 0.003 | 0.23 ± 0.012 | 0.473 ± 0.039 | 0.4104 ± 0.0007 | 0.335 ± 0.011
COc1ccc(CC2c3cc(OC)c(OC)cc3CC[N+]2(C)CCC(=O)OCCCCCOC(=O)CC[N+]2(C)CCc3cc(OC)c(OC)cc3C2Cc2ccc(OC)c(OC)c2)cc1OC (stereo not drawn) [Atracurium besylate] | 0.177 ± 0.0075 | 0.271 ± 0.013 | 0.25 ± 0.011 | 0.174 ± 0.014 | 0.127 ± 0.0067 | 0.137 ± 0.006 | 0.283 ± 0.059 | 0.398 ± 0.037 | 0.171 ± 0.017 | 0.218 ± 0.05 | 0.431 ± 0.027 | 0.416 ± 0.014 | 0.336 ± 0.06
Cc1ccc(O)c([C@H](CCN(C(C)C)C(C)C)c2ccccc2)c1 [Tolterodine tartrate] | 0.163 ± 0.0078 | 0.245 ± 0.0098 | 0.283 ± 0.0087 | 0.201 ± 0.0068 | 0.148 ± 0.0076 | 0.191 ± 0.0035 | 0.245 ± 0.032 | 0.38 ± 0.025 | 0.198 ± 0.018 | 0.238 ± 0.036 | 0.55 ± 0.029 | 0.417 ± 0.0075 | 0.3 ± 0.013
CC[C@H]1OC(=O)[C@H](C)[C@@H](O[C@H]2C[C@@](C)(OC)[C@@H](O)[C@H](C)O2)[C@H](C)[C@@H](O[C@@H]2O[C@H](C)C[C@H](N(C)C)[C@H]2O)[C@](C)(O)C[C@@H](C)CN(C)[C@H](C)[C@@H](O)[C@]1(C)O [Azithromycin] | 0.04107 ± 0.00015 | 0.0419 ± 0.0015 | 0.03977 ± 0.00031 | 0.0416 ± 0.00058 | 0.03993 ± 0.00025 | 0.0413 ± 0.00057 | 0.0597 ± 0.003 | 0.0647 ± 0.0021 | 0.1 ± 0.088 | 0.0998 ± 0.09 | 0.0526 ± 0.00017 | 0.05527 ± 0.00032 | 0.05133 ± 0.00015
NS(=O)(=O)c1cc2c(cc1Cl)NC(C(Cl)Cl)NS2(=O)=O (stereo not drawn) [Trichlormethiazide] | 0.243 ± 0.0058 | 0.296 ± 0.021 | 0.278 ± 0.0046 | 0.2 ± 0.013 | 0.195 ± 0.015 | 0.139 ± 0.0024 | 0.331 ± 0.037 | 0.448 ± 0.033 | 0.191 ± 0.0022 | 0.246 ± 0.041 | 0.631 ± 0.095 | 0.408 ± 0.0097 | 0.357 ± 0.01
COc1ccc(-c2ccc3cc(C(=O)O)ccc3c2)cc1C12CC3CC(CC(C3)C1)C2 [Adapalene] | 0.2339 ± 0.00031 | 0.282 ± 0.014 | 0.26 ± 0.0041 | 0.185 ± 0.013 | 0.223 ± 0.016 | 0.125 ± 0.0023 | 0.231 ± 0.0037 | 0.298 ± 0.079 | 0.193 ± 0.013 | 0.249 ± 0.028 | 0.483 ± 0.01 | 0.435 ± 0.014 | 0.402 ± 0.085
CC(C)Oc1ccc2c(=O)c(-c3ccccc3)coc2c1 [Ipriflavone] | 0.196 ± 0.0047 | 0.25 ± 0.018 | 0.231 ± 0.0093 | 0.186 ± 0.015 | 0.117 ± 0.02 | 0.138 ± 0.0016 | 0.345 ± 0.098 | 0.4 ± 0.021 | 0.191 ± 0.018 | 0.211 ± 0.039 | 0.464 ± 0.025 | 0.402 ± 0.014 | 0.285 ± 0.012
NCCNCCNCCNCCN [Tetraethylenepentamine pentahydrochloride] | 0.273 ± 0.0096 | 0.313 ± 0.013 | 0.263 ± 0.0027 | 0.217 ± 0.028 | 0.181 ± 0.011 | 0.136 ± 0.0077 | 0.337 ± 0.074 | 0.441 ± 0.0047 | 0.196 ± 0.003 | 0.22 ± 0.015 | 0.4747 ± 0.0042 | 0.414 ± 0.0053 | 0.303 ± 0.01
CCS(=O)(=O)CCn1c([N+](=O)[O-])cnc1C [Tinidazole] | 0.237 ± 0.0086 | 0.286 ± 0.011 | 0.256 ± 0.0041 | 0.198 ± 0.0079 | 0.169 ± 0.0069 | 0.139 ± 0.005 | 0.345 ± 0.048 | 0.405 ± 0.013 | 0.204 ± 0.0081 | 0.212 ± 0.027 | 0.521 ± 0.092 | 0.402 ± 0.0095 | 0.315 ± 0.0068
O=C(O)CCC(=O)c1ccc(-c2ccccc2)cc1 [Fenbufen] | 0.201 ± 0.0054 | 0.232 ± 0.013 | 0.229 ± 0.0062 | 0.137 ± 0.0052 | 0.128 ± 0.0089 | 0.127 ± 0.0092 | 0.25 ± 0.049 | 0.286 ± 0.047 | 0.165 ± 0.0041 | 0.203 ± 0.047 | 0.441 ± 0.051 | 0.399 ± 0.013 | 0.235 ± 0.007
Cc1c(Cl)cccc1Nc1ncccc1C(=O)O [Clonixin Lysinate] | 0.181 ± 0.0096 | 0.207 ± 0.0063 | 0.155 ± 0.0017 | 0.173 ± 0.0047 | 0.0952 ± 0.0017 | 0.15 ± 0.0047 | 0.19 ± 0.011 | 0.17 ± 0.0079 | 0.175 ± 0.019 | 0.207 ± 0.035 | 0.334 ± 0.0083 | 0.283 ± 0.023 | 0.173 ± 0.026
CN(C)CCOC(c1ccccc1)c1ccccc1 [Diphenhydramine hydrochloride] | 0.2284 ± 0.002 | 0.296 ± 0.008 | 0.238 ± 0.0071 | 0.187 ± 0.013 | 0.151 ± 0.0087 | 0.148 ± 0.0063 | 0.194 ± 0.016 | 0.435 ± 0.016 | 0.195 ± 0.021 | 0.24 ± 0.051 | 0.495 ± 0.051 | 0.408 ± 0.0097 | 0.307 ± 0.029
COc1ccc(C(=O)CC(=O)c2ccc(C(C)(C)C)cc2)cc1 [Avobenzone] | 0.116 ± 0.017 | 0.188 ± 0.026 | 0.197 ± 0.016 | 0.176 ± 0.02 | 0.107 ± 0.033 | 0.109 ± 0.0074 | 0.277 ± 0.068 | 0.27 ± 0.0061 | 0.202 ± 0.072 | 0.239 ± 0.055 | 0.533 ± 0.076 | 0.247 ± 0.058 | 0.267 ± 0.0055
CCN(CCCCOC(=O)c1ccc(OC)c(OC)c1)C(C)Cc1ccc(OC)cc1 (stereo not drawn) [Mebeverine hydrochloride] | 0.157 ± 0.004 | 0.231 ± 0.0024 | 0.243 ± 0.0072 | 0.18 ± 0.0066 | 0.125 ± 0.0057 | 0.165 ± 0.0094 | 0.197 ± 0.026 | 0.396 ± 0.046 | 0.166 ± 0.012 | 0.252 ± 0.032 | 0.435 ± 0.016 | 0.4063 ± 0.003 | 0.311 ± 0.0053
NC(N)=Nc1nc(CSCC/C(N)=N/S(N)(=O)=O)cs1 [Famotidine] | 0.248 ± 0.0073 | 0.298 ± 0.013 | 0.273 ± 0.014 | 0.203 ± 0.03 | 0.187 ± 0.0063 | 0.151 ± 0.011 | 0.348 ± 0.074 | 0.436 ± 0.038 | 0.206 ± 0.043 | 0.203 ± 0.025 | 0.465 ± 0.058 | 0.413 ± 0.0053 | 0.328 ± 0.014
